Screening results: PubChem, National Center for Advancing Translational Sciences (NCATS)
Methyltransferases: Primary Screen for Target Class Profiling of Small Molecule Inhibitors of Methyltransferases | 3.9% of 25,000 active | calls only at 40 µM | purified enzyme, MTase-Glo SAH luminescence; stronger effect = lower value; call rule not given here
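Each enzyme was reacted with SAM and its substrate, with compounds tested once at 40 uM; SAH formed was read by MTase-Glo luminescence.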
The depositor's hits bear a star; i = inactive; + = active, no number; ! = repeats disagree. The full list was thinned out, with hits kept by preference. On the % scale 0 is the no-effect control and ±100 the full control effect.

SMILES | Methyltransferases
COc1ccccc1CNC(=O)C1(C)Cn2nc(-c3ccccc3)cc2C(=O)N1CCc1ccc(Cl)cc1 (configuration not stated) | i
O=c1c2ccccc2n2c(-c3ccc(Br)cc3)nnc2n1CCc1ccccc1 | i
COc1ccccc1CNC(=O)C1(C)Cn2cnc(C(=O)NCc3ccc(C)cc3)c2C(=O)N1C1CC1 (configuration not stated) | i
CCN(CC)c1ccc2c(O)c(C=Nc3ccc(CC(=O)O)c(-c4c5c(nc6ccccc46)CCC(C(=O)NN)C5)c3)c(=O)oc2c1 (configuration not stated) | +
CCOc1ccc(CN2C(=O)c3cc(C(C)(C)C)nn3CC2(C)C(=O)NCc2ccccc2)cc1 (configuration not stated) | i
C#CCNCc1cc2cc(OCc3ccccc3)ccc2[nH]1 | i
O=C(CCn1ccc2cc(S(=O)(=O)N3CCCC3)ccc21)NCCc1cccs1 | i
CCCn1c(=O)c2cc(F)ccc2n2c(SCC(=O)NCc3ccc(Cl)cc3)nnc12 | i
CC1CCC(NC(=O)C2(C)Cn3c(cc4sccc43)C(=O)N2Cc2ccc(Cl)cc2)CC1 (configuration not stated) | i
N#CC(=C(\N)Sc1ccccc1N)/C(C#N)=C(/N)Sc1ccccc1N | +
CCCCN1C(=O)c2cc(C(=O)NCc3ccc(OC)c(OC)c3)nn2CC1(C)C(=O)NC1CCCC1 (configuration not stated) | i
CC(C)NC(=O)Cn1nc2n(Cc3ccccc3)c(=O)c3ccc(C(=O)NC(C)C)cc3n2c1=O | i
COc1ccc(-c2ncccc2CNS(=O)(=O)c2ccc(C#N)cc2)cc1 | i
CC(C)Cn1c(=O)c2ccc(C(=O)NC(C)C)cc2n2c(=O)n(CC(=O)c3ccc(Cl)cc3)nc12 | i
CC1CCC2(CO)C(C(=O)O)=CCCC2C1(C)CCc1ccoc1 (configuration not stated) | +
CCCNC(=O)C1CCc2ncc(-c3ccc(OC)cc3)n2C1 (configuration not stated) | i
O=C(Nc1ncc([N+](=O)[O-])s1)c1ccccc1O | i
CC(C)(C)Cn1c(N)nc2ccc(-c3[nH]c(C(C)(C)C)nc3-c3ccc(F)cc3)nc21 | +
COc1ccccc1NC(=O)Cn1nc2n(CCc3ccccc3)c(=O)c3ccccc3n2c1=O | i
CN1C(=O)c2cc(C(=O)N3CCN(c4ccccc4)CC3)nn2CC1(C)C(=O)NC1CCCC1 (configuration not stated) | i
CCCn1c(=O)c2ccc(C(=O)NCC(C)C)cc2n2c(=O)n(CC(=O)c3ccc(OCC)cc3)nc12 | i
CC(=O)O[C@H]1[C@H](O)C[C@@]2(C)C(CC[C@]3(C)C2CC=C2C4CC(C)(C)CC[C@]4(C(=O)O)CC[C@]23C)C1(C)C (some centres not stated) | i
C/C=C(\C)C(=O)O[C@H]1C=CC(=O)O[C@H]1/C=C/[C@@H](O)[C@H](C)O | i
Cc1ccc(N2C(=O)c3cc4sccc4n3CC2(C)C(=O)NC2CCC(C)CC2)c(C)c1 (configuration not stated) | i
CC(=O)c1ccc(O[C@@H]2O[C@H](CO)[C@@H](O)[C@H](O)[C@H]2O)cc1 | i
SMILES | Methyltransferases
CCOc1ccc(CCN2C(=O)c3cc4ccccc4n3CC2(C)C(=O)NCc2ccccc2)cc1 (configuration not stated) | i
O=C(NCc1ccc(Oc2ccccc2)cc1)c1nc(-c2cc(Br)c(O)c(Br)c2)no1 | +
CC(CCc1ccccc1)NCC(O)c1ccc(O)c(C(N)=O)c1 (configuration not stated) | i
C[C@@H]1O[C@@H](O[C@H]2[C@H](O)[C@@H](O)[C@H](OC[C@H]3O[C@@H](OC(=O)[C@]45CCC(C)(C)C[C@H]4C4=CCC6[C@@]7(C)C[C@H](O)[C@H](O[C@@H]8O[C@H](CO)[C@@H](O)[C@H](O)[C@H]8O)[C@@](C)(C(=O)O)C7CC[C@@]6(C)[C@]4(C)CC5)[C@H](O[C@@H]4O[C@H](CO)[C@@H](O)[C@H](O)[C@H]4O)[C@@H](O)[C@@H]3O)O[C@@H]2CO)[C@H](O)[C@H](O)[C@H]1O (some centres not stated) | i
Nc1cccc(-c2cc3c(Oc4cccc(O)c4)ncnc3[nH]2)c1 | +
COc1cc2nc(N3CCCN(C)CC3)nc(NC3CCN(Cc4ccccc4)CC3)c2cc1OC | +
CCCCN1C(=O)c2cc(C(=O)Nc3cccc(CC)c3)nn2CC1(C)C(=O)NC1CCCC1 (configuration not stated) | i
CCC(C)N1C(=O)c2ccccc2CC1(C)C(=O)NC1CCCCCCC1 (configuration not stated) | i
O=Nc1ccc2oc(=O)ccc2c1 | +
Cc1ccc(Cl)cc1NC(=O)Cn1nc2n(CCCOC(C)C)c(=O)c3ccccc3n2c1=O | i
COc1cc2ncnc(Nc3ccc(F)c(Cl)c3)c2cc1OCCCN1CCOCC1 | +
Cn1c2ccc(NC(=O)c3ccccc3)cc2c(=O)n2nc(C(=O)O)cc12 | i
CCOc1ccccc1CN1C(=O)c2ccc(-c3ccco3)n2CC1(C)C(=O)NC1CCC(C)CC1 (configuration not stated) | i
CN1C(=O)c2cc(C(=O)Nc3cccc(F)c3)nn2CC1(C)C(=O)NC1CCCCCC1 (configuration not stated) | i
O=C(Cn1ccc2cc(S(=O)(=O)N3CCCCC3)ccc21)NCc1ccc(F)cc1 | i
CC(C)=C1C[C@@]2(C)C(=CC1=O)CC[C@@H](O)[C@@H]2C | i
CC(C)OCCCn1c(=O)c2ccccc2n2c(=O)n(Cc3c(F)cccc3Cl)nc12 | i
COc1ccc(C(=O)Cn2nc3n(C)c(=O)c4ccc(C(=O)NC5CCCCC5)cc4n3c2=O)cc1 | i
O=C(Cn1nc2n(CCc3ccccc3)c(=O)c3ccccc3n2c1=O)c1ccc(F)cc1 | i
Cc1ccc(CN2C(=O)c3cc4occc4n3CC2(C)C(=O)NC2CCCCCC2)cc1 (configuration not stated) | i
COc1cc(/C=C2\CCCN([C@@H](C)c3ccc(F)cc3)C2=O)ccc1-n1cnc(C)c1 | +
C=CCNC(=O)c1ccc2c(=O)[nH]c3c(C(=O)NC(C)C)sc(=S)n3c2c1 | i
CCc1cc2c(cc3n2CC(C(=O)NC2CCCCC2)(c2ccccc2)N(Cc2ccccc2)C3=O)s1 (configuration not stated) | i
CC1(C(=O)NC2CCCCCC2)Cn2c(cc3occc32)C(=O)N1C1CCCCC1 (configuration not stated) | i
Oc1ccc(/C=C/c2cc(O)cc(O)c2)cc1 | i
Cc1ccc(CCN2C(=O)CSc3c(c4ccccc4n3C)C2C(=O)NCc2ccccc2)cc1 (configuration not stated) | i
COc1cccc(NC(=O)CSc2nnc3[nH]c(=O)c(C(C)(C)C)nn23)c1 | i
NC(=O)c1cccc2cn(-c3ccc([C@@H]4CCCNC4)cc3)nc12 | +!
Fc1ccccc1-c1noc(NCCc2ccc(Cl)cc2)n1 | i
CC1CCC(NC(=O)C2(C)Cn3c(nc4ccccc43)C(=O)N2Cc2ccco2)CC1 (configuration not stated) | i
